From PubChem
HT1080-NT tox: kills 2HG-producing HT-1080-NT fibrosarcoma cells | HT-1080-NT fibrosarcoma viability, CellTiter-Glo ATP luminescence, 48 h | Potency, µM (titrated, usually from 46.1 µM), inactives show top-dose activity, negative = less viability, actives largely listed as cytotoxic | 360,000 compounds, 1.6% hits | AID 686970;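 note: NT is the 2HG producing partner of a matched IDH1 knockdown line; 0% = DMSO-treated cells and -100% = media-only wells without cells; nearly all actives have a fitted effect of over 55% in size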
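Read-out is CellTiter-Glo luminescence after 10 minutes at room temperature, following 48 hours' compound treatment of HT-1080-NT cells (750 cells/well, RPMI, 5% FBS, 37 degrees C).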
KB-3-1 cytotox: kills parental KB-3-1 adenocarcinoma cells. Potency, µM (highest dose often 46.1 µM), most hits filed as cytotoxic. 400,000 compounds, 1.4% hits. KB-3-1 viability, CellTiter-Glo ATP luminescence, 72 h; note: % is set by controls: 0 for no effect and ±100 for the full control effect; nearly all actives have a fitted effect of over 60% in size
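Parental KB-3-1 adenocarcinoma cells in phenol-red-free DMEM with 10% FBS were pin-treated with compounds at several concentrations, incubated 72 h at 37 °C, and viability read by CellTiter-Glo luminescence; concentration-effect curves were fitted after normalization.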
TGFb inhibitor: inhibitors of TGF-b signaling | HepG2 CAGA-GFP TGF-b/SMAD3 reporter, GFP fluorescence, 18 h; TGF-beta stimulated, 500 pg/mL final | Potency, µM (series often up to 46.1 µM), for inactives: top-dose activity, negative = inhibition, actives largely listed as inhibitors | 410,000 compounds, 1.2% hits; note: % is set by controls: 0 for no effect and ±100 for the full control effect; nearly all actives have a fitted effect of over 65% in size
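HEPG2 CAGA-GFP, 1000 cells/well; 2 h settle, 37 C; cpd via pin tool; TGF-b 500 pg/mL final; 18 h, 37 C; GFP imaging ex488/em500-530; %Activity normalised to -TGF-b and +DMSO controls; CRC fit, curve class.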
HepG2 tox: counter-screen for TGF-b inhibitors: cytotoxicity in HepG2 cells; HepG2 CAGA-GFP viability, ATP luminescence, 18 h; Potency, µM (titrated, usually from 46.1 µM), for inactives: top-dose activity change, negative = cytotoxicity, actives largely listed as cytotoxic; 410,000 compounds, 0.76% hits
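HepG2 CAGA-GFP cells (1000/well, DMEM with 1% FBS) received compound, then TGF-beta at 500 pg/mL final, and were incubated 18 hours at 37 degrees C. Viability was read by CellTiter-Glo luminescence. Media-only wells were set as complete cell-killing and DMSO as no toxicity.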
HT1080 IDH1KD tx: kills HT-1080 cells with IDH1 knockdown; HT-1080 IDH1 knockdown viability, ATP luminescence, 48 h; Potency, µM (titrated, usually from 46.1 µM), for inactives: at the top dose activity, negative = toxicity, usual class: cytotoxic; 360,000 compounds, 2% hits;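 note: 0% = DMSO wells and -100% = cell-free medium wells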
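After a 2 h attachment period, IDH1KD HT-1080 cells took pin-transferred compound for 48 h at 37 °C; ATP-based luminescence after 10 min room-temperature reagent incubation reported viability.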
KB-V1 MDR tox: KB-V1 MDR subline cytotoxicity; KB-V1 MDR cells viability, CellTiter-Glo, 72 h; Potency, µM (doses to about 46.1 µM), actives largely listed as cytotoxic; 400,000 compounds, 3.4% hits; note: % is set by controls: 0 for no effect and ±100 for the full control effect; nearly all actives have a fitted effect of over 60% in size
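Luminescent ATP read-out (CellTiter-Glo, 10 min) measures survival of drug-selected KB-V1 MDR cells after 72 h, 37 degrees C compound exposure. Medium: phenol-red-free DMEM, 10% FBS. Values from fitted concentration-response curves.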
Starred values were filed as active, the others as inactive; i = inactive; ? = inconclusive; / = no result given; ! = not confirmed by another sample. Rows were chosen to be rich in hits. Some 6.6% of all compounds tested hit in one or more screens of this group. Calls come from the whole dose curve; as a rule, active = well fitted curve in the direction sought with a large enough effect; inconclusive = small, poorly fitted or top-dose-only effect, or another doubt; inactive = no such curve, though single readings can be large; an effect the other way counts as inactive or inconclusive. Potency is the fitted concentration of half-maximal effect.

SMILES	HT1080-NT tox	KB-3-1 cytotox	TGFb inhibitor	HepG2 tox	HT1080 IDH1KD tx	KB-V1 MDR tox
CN(C)c1ccc(-c2ccnc3c2CC(C)(C(=O)NCc2ccco2)O3)cc1 (configuration not stated)	?	?	-23.1%	-17.1%	?	i
O=c1c2ccccc2c2ccccc2c(=O)n1Nc1ccccc1	?	i	-4.7%	-36.1%	13µM*	i
COC(=O)[C@]12CCCCC=C1N(CCc1ccc(OC)c(OC)c1)C(=O)[C@H](CC(=O)NCCCCc1ccccc1)C2	?	i	/	/	?	?
CCc1ccc2oc(-c3ccc(NC(=O)c4cc(OC)c(OC)c(OC)c4)cc3)nc2c1	/	i	-2.9%	-25.6%	/	i
O=[N+]([O-])c1nn(-c2ccc3c(c2)OCCO3)n(O)c1=NC1CCCCCC1	-1.1%	i	-25.1%	-13.6%	?	16.4µM*
CSC[C@H]1CN(Cc2cccnc2)C(=O)[C@@H]1CC(=O)Nc1ccc(Br)cc1	-2.6%	?	12.6%	-1.7%	-1.2%	i
Cc1ccc(/C=C2/CCc3c([nH]c4ccccc34)C2=O)cc1	10.9%	i	-0.8%	-4.8%	12.0%	i
CN(C)c1cccc(C(=O)OCC(=O)N2CCc3ccccc3C2)c1	-0.8%	i	0.3%	3.9%	3.9%	i
O=C(Nc1ccc(OC(F)F)c(Cl)c1)C(c1ccccc1)c1ccccc1	?	?	22.4µM*	20µM*	16.4µM*	?
CCOc1cc(C2c3c(-c4cc(C)ccc4O)n[nH]c3C(=O)N2CCCOC(C)C)ccc1O (configuration not stated)	/	/	12.6µM*	-13.3%	/	/
O=S(=O)(c1ccc(Cl)c(F)c1)N1CCC(c2nc(-c3ccncc3)no2)CC1	?	i	8.1%	-29.9%	4.5%	20.6µM*
CCCCc1ccc(NC(=S)NCc2ccc(OC)cc2)cc1	-14.1%	i	10µM*	-39.9%	?	i
Cc1nn(-c2ccccc2)c(C)c1-c1nnc(C(F)(F)F)o1	8.0%	i	1.8%	-5.6%	20.6%	i
COc1ccc(CN2CCN(S(=O)(=O)c3ccccc3)CC2)c(OC)c1	2.8%	i	-22.5%	5.5%	6.9%	18.4µM*!
O=C(NCC(=O)N(CC1CCCO1)C1(C(=O)NC2CCCCC2)CCCCC1)c1ccccc1 (configuration not stated)	0.2%	i	1.6%	7.4%	8.4%	3.26µM*
Cc1c(Cl)ccc2c(C(=O)NCCN3CCCCC3)cc(-c3ccccn3)nc12	?	i	-25.9%	-4.3%	23.1µM*	?
COc1cc2c(cc1OC)C(=O)C(c1ccc3c(c1)OCO3)CC2 (configuration not stated)	-1.3%	i	-1.4%	2.6%	15.5%	i
C[C@H](CO)N1C[C@H](C)[C@@H](CN(C)C(=O)NC2CCCCC2)Oc2c(NC(=O)Nc3ccc(C(F)(F)F)cc3)cccc2C1=O	?	?	14.1µM*	-41.0%	?	i
CC1CCN(C(=O)CSc2nnc(-c3cc4ccccc4cc3O)n2Cc2ccco2)CC1	-2.3%	?	?	-19.2%	-6.3%	3.66µM*
Cc1cccc(-c2noc(CCCC(=O)N3CCOCC3)n2)c1	12.8%	i	-3.7%	2.4%	2.7%	20.6µM*
Cc1nc2ccccn2c1C(=O)CSc1ccccc1Cl	-7.2%	?	-1.4%	-20.3%	-25.2%	16.4µM*
Fc1ccc(Nc2nc(SCc3cccc(F)c3)nc3ccccc23)cc1	/	/	?	12.6µM*	/	/
COc1ccc(-n2ccnc2SCC(=O)Nc2nnc(C)s2)cc1	/	/	-24.6%	-32.1%	/	/
O=C1NC(=O)/C(=C/c2cc3c(cc2Br)OCO3)S1	-1.3%	i	15.5%	-7.7%	-21.8%	i
Cc1c(Cl)cccc1NC(=O)CSc1nc2ncccc2o1	/	i	10.8%	-28.3%	/	i
